This is part of a sample that, as a whole, favours compounds with a hit. Of some 79,000 tested, about 15% had one in any assay. The source made the active and inactive calls. No stated cut-off is given here; in the data, active means growth inhibition above about 70%; inactive means the rest.
Legend:
[1] = NCI Yeast Anticancer Drug Screen. Data for the rad50 strain (AID 155);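 further: 0% = growth of vehicle-only cultures of the same strain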; details: S. cerevisiae rad50 strain growth inhibition; at 50.0 µM; active compounds read high
How it was run: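 DNA repair mutant yeast, compound exposure, growth read-out; inhibition is taken relative to vehicle.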

[2] = NCI Yeast Anticancer Drug Screen. Data for the mec2-1 strain (AID 157); details: S. cerevisiae mec2-1 strain, at 50.0 µM, active compounds read high
How it was run: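 Readout is yeast growth inhibition, normalised to vehicle-treated controls, in the mec2-1 strain exposed to compound.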

[3] = NCI Yeast Anticancer Drug Screen. Data for the sgs1 mgt1 strain (AID 161);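 further: 0% = growth of cultures given vehicle only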; details: S. cerevisiae sgs1 mgt1 strain, at 50.0 µM, active compounds read high
How it was run: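 Compounds are added to genetically altered yeast, and growth is compared with cultures given vehicle alone to give percent inhibition.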

[4] = NCI Yeast Anticancer Drug Screen. Data for the cln2 rad14 strain (AID 165);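 further: 0% = growth equal to vehicle treated cultures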; details: S. cerevisiae cln2 rad14 strain, at 50.0 µM, active compounds read high
How it was run: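 Relative to vehicle controls, growth inhibition of compound-treated cln2 rad14 yeast was recorded.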

[5] = NCI Yeast Anticancer Drug Screen. Data for the bub3 strain (AID 167); details: S. cerevisiae bub3 mutant strain, at 50.0 µM, active compounds read high
How it was run: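 In this screen, a yeast mutant lacking normal mitotic checkpoint function is challenged with compound. Relative growth versus vehicle gives the inhibition value.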

[6] = NCI Yeast Anticancer Drug Screen. Data for the mlh1 rad18 strain (AID 175); details: S. cerevisiae mlh1 rad18 strain growth inhibition; at 50.0 µM; active compounds read high
How it was run: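 Test agents were incubated with a yeast strain of defined genotype (DNA damage repair defect). Inhibition of growth was derived by comparison with vehicle-exposed cultures.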

Measured: growth inhibition

Fc1cccc(-c2nnc(-c3cccc4ccccc34)o2)c1
inactive: [1] -8.65% | [2] -1.8% | [3] -0.5% | [4] -49.8% | [5] 1.45% | [6] -5.1%

CCC(C)C(=O)/C=C/c1ccccc1 (configuration not stated)
inactive: [1] 14.2% | [2] -6.15% | [3] -2.85% | [4] -25.3% | [5] 21.3% | [6] -12.1%

Cc1ccc(S(=O)(=O)OCC2CCC(=O)N2)cc1 (configuration not stated)
inactive: [1] 20.4% | [2] -13.2% | [3] 0.5% | [4] -3.15% | [5] -3.9% | [6] 27.1%

CC#CCCC1CCCCNC1=O (configuration not stated)
inactive: [1] 0.8% | [2] -16.9% | [3] 27.1% | [4] 12.1% | [5] 26.5% | [6] 3.7%

CCCC(CCCC(=O)O)C(=O)O (configuration not stated)
inactive: [1] -4% | [2] -9.8% | [3] 0.95% | [4] -8.2% | [5] 11.9% | [6] 6.1%

Cn1c2cc(Cl)c(Cl)cc2nc2cc3c(cc21)c(Cl)c(=O)c1cc2cc(Cl)c(Cl)cc2cc13
inactive: [1] 31.8% | [2] 8.65% | [3] 11.3% | [4] 25.9% | [5] -2.85% | [6] 20.3%

N#CCCP(=O)(O)CO
inactive: [1] -6.5% | [2] -13.3% | [3] 1.1% | [4] 0.1% | [5] 3.9% | [6] -26.7%

Clc1cccc(Cl)c1/C=N/Nc1nnc(N/N=C/c2c(Cl)cccc2Cl)c2ccccc12
inactive: [1] 18.8% | [2] 23.4% | [3] 56.3% | [4] 31.5% | [5] -1.4% | [6] 34.4%

CCOC(=O)c1ccccc1S(=O)(=O)c1ccccc1C(=O)OCC
inactive: [1] 1.4% | [2] 16.9% | [3] 9.85% | [4] 11.2% | [5] 5.2% | [6] 10.4%

O=C(COCC(=O)N/N=C/c1ccc(Cl)cc1Cl)N/N=C\c1cc(Cl)cc(Cl)c1
inactive: [1] -21.1% | [2] -1.65% | [3] 0.75% | [4] 37.2% | [5] -1% | [6] -12.2%

Cc1ccsc1C(=O)c1ccccc1
inactive: [1] -11.6% | [2] -7% | [3] -5.65% | [4] -24.6% | [5] -1.5% | [6] 5.45%

Nc1ncnc2c1c1c(=O)[nH]c(=O)[nH]c1n2C1OC(CO)C(O)C1O (configuration not stated)
inactive: [1] -1.95% | [2] 1.8% | [3] 7.35% | [4] 2.15% | [5] -7.55% | [6] -44.5%

Cc1ccc[nH]c1=O
inactive: [1] -9.9% | [2] -15.1% | [3] -0.6% | [4] -8.05% | [5] -8.45% | [6] 2.4%

COc1cc([C@H]2Oc3cc([C@H]4Oc5cc(O)cc(O)c5C(=O)[C@@H]4O)ccc3O[C@@H]2CO)ccc1O
inactive: [1] 3.15% | [2] 0.55% | [3] 11.8% | [4] -36.4% | [5] 15.5% | [6] 6.05%

COc1ccc2c(c1)[n+]([O-])c(/C(C)=N/NC(N)=S)c(C)[n+]2[O-]
inactive: [1] 65.6% | [2] 12.2% | [3] 41.6% | [4] 11.4% | [5] 61% | [6] 47.1%

CC(C)O[Si](OC(C)C)(OC(C)C)OC(C)C
inactive: [1] 13.2% | [2] -16.1% | [3] -8.7% | [4] -3.25% | [5] 9.9% | [6] 2.6%

O[C@@H]1C=C(c2ccccc2)[C@H](c2ccccc2)C1
inactive: [1] -3% | [2] 9.6% | [3] 9.65% | [4] -7.9% | [5] -19.8% | [6] -1.15%

CCCCC(=O)c1cc2ccccc2c2ccccc12
inactive: [1] -3.7% | [2] -20.4% | [3] 0.2% | [4] -11.1% | [5] 10.5% | [6] 6.3%

Cc1c2oc3c(C)ccc(C(=O)NCCN4CCN(c5ccccc5)CC4)c3nc-2c(C(=O)NCCN2CCN(c3ccccc3)CC2)c(N)c1=O
inactive: [1] -4.7% | [2] 2.2% | [3] -8.5% | [4] -11.3% | [5] -3.9% | [6] -32.6%

S=c1[nH]nc(SCc2ccc(Cl)cc2Cl)c2[nH]cnc12
inactive: [1] -2.15% | [2] 1.4% | [3] 11.4% | [4] -32.4% | [5] -0.5% | [6] -6%

CCCCN(CCCC)CC(O)c1cc(-c2ccc(Cl)c(Cl)c2)nc2c(Cl)cc(Cl)cc12 (configuration not stated)
inactive: [1] 28.3% | [2] 31.1% | [3] -15.7% | [4] 11.6% | [5] -15.5% | [6] -11.8%

COc1cc(/C=C/C(=N\NC(N)=S)c2sc(NNC(C)=O)nc2C)ccc1O
inactive: [1] 22.9% | [2] 6.8% | [3] 16.3% | [4] 21.2% | [5] 24.6% | [6] 14.8%

COC(=O)c1cc(OC)nc(Cl)n1
inactive: [1] 3.9% | [2] 13.2% | [3] 1.45% | [4] -37% | [5] -11.9% | [6] 1.9%

CC(C)N(CC(=O)NC(=O)c1ccccc1)Cc1ccccc1
inactive: [1] 3.5% | [2] -8.4% | [3] -1.95% | [4] -30.1% | [5] -1.5% | [6] -11.7%

O=C(Nc1ccccc1SC(/C=C/NNC1=NC(c2ccccc2)C(c2ccccc2)=NN1)c1ccccc1)c1ccc(Cl)cc1Cl (configuration not stated)
inactive: [1] -35% | [2] -7.7% | [3] -22.8% | [4] 24.8% | [5] 0.15% | [6] -13.4%

OCCN(Cc1ccccc1)C(c1ccccc1)c1ccccc1
active: [1] 98.8% | [2] 98.9% | [3] 98.8% | [4] 98.4% | [5] 98.5% | [6] 98.9%

CCOC(=O)C1CC2(CCC(=O)O2)C(=O)O1 (configuration not stated)
inactive: [1] -5.15% | [2] -5.95% | [3] -20.6% | [4] 3.05% | [5] -5.75% | [6] -6.85%

O=C(O)CNC(=O)C(=O)c1c[nH]c2ccc([N+](=O)[O-])cc12
inactive: [1] -6.5% | [2] -27.8% | [3] 1.05% | [4] -7.8% | [5] -2.1% | [6] 0.2%

O=S1c2ccccc2NC(c2ccc3ccccc3c2)CC1c1ccccc1 (configuration not stated)
inactive: [1] -46.2% | [2] -22.1% | [3] -6.75% | [4] 1.9% | [5] 5.05% | [6] -18.2%

CC(=O)Oc1ncnc2c1cnn2C
inactive: [1] -8.95% | [2] -1.65% | [3] -15.6% | [4] -38.6% | [5] 2.15% | [6] -3.3%

CC1COC(c2ccc(Cl)cc2)O1 (configuration not stated)
inactive: [1] 12.2% | [2] 18.1% | [3] 22% | [4] 20.4% | [5] -1.25% | [6] 12.7%

C1CCCNCCNCCNCC1
inactive: [1] -4.4% | [2] -17.1% | [3] -18.9% | [4] 16.1% | [5] -20.8% | [6] 19.1%

O=C(Nc1ccc(S(=O)(=O)N2CCCCC2)cc1)OC1CCCC1
inactive: [1] 3.85% | [2] 14.7% | [3] 1.15% | [4] 18.9% | [5] 14.8% | [6] -12.6%

CC(=O)[CH-]C(=O)c1ccccc1.CC(=O)[CH-]C(=O)c1ccccc1.CC[O-].O=C1C=C([O-])C(=O)c2ccccc21.[Ti+4]
inactive: [1] 25.4% | [2] 60.5% | [3] 63.5% | [4] 61.1% | [5] 59.9% | [6] 56.9%

Cc1cc2c(nn1)CCc1c-2no[n+]1[O-]
inactive: [1] 3.15% | [2] -32.1% | [3] -10.4% | [4] 22.5% | [5] 3.45% | [6] -2.8%

CC1(C2=CCCCC2)CCC(=O)NC1=O (configuration not stated)
inactive: [1] -6.35% | [2] 10.6% | [3] 0.2% | [4] 35.2% | [5] 14.1% | [6] 28.8%

COC(=O)C(=[N+]=[N-])C(=O)c1ccc([N+](=O)[O-])cc1
inactive: [1] 65.5% | [2] 23.9% | [3] 40.1% | [4] 41.8% | [5] 20.6% | [6] 42.3%

Reference: PubChem BioAssay (NCI)
